Compound activity deposited in PubChem BioAssay by several laboratories.
Sampled rows, rich in hits. Any-hit rate of the full collection: about 3.9%.
PrPC surface inh – inhibitors of human cell surface prion protein PrPC, primary screen, cell-based, TR-FRET; Major prion protein (Homo sapiens), P04156; TR-FRET read-out; inhibition, % at 13.8 µM; 370,000 tested, 0.43% active; AID 720596, 2013; in the data active = inhibition above about 24%
SARS 3CLpro inh – SARS-CoV 3CLpro protease inhibitors, primary screen, biochemical, quenched FRET. Replicase polyprotein 1ab (Severe acute respiratory syndrome coronavirus), P0C6X7. recombinant SARS-CoV 3CLpro, quenched FRET peptide cleavage. inhibition, % at 6 µM. 290,000 tested, 0.14% active. AID 1706, 2009; in the data active = inhibition above about 12%
Vc quorum ag – inducers of Vibrio cholerae quorum light production without autoinducers, primary screen, BH1578 luxS cqsA deficient, single point. V. cholerae BH1578 lux reporter, luminescence, 6 h. activation, % at 18.7 µM. 350,000 tested, 0.16% active. AID 588436, 2011; in the data active = activation mostly above about 9.7%, no sharp cut-off
FBA Mtb inh – Mtb FBA enzyme inhibitors, primary screen, biochemical, fluorescence, strain H37Rv | 360,000 tested, 2.3% active | purified M. tuberculosis FBA, fluorescence read-out | AID 588726, 2011 | inhibition, % at 1 µM; in the data active = inhibition above about 27%
Target sequence (P9WQA3 whole entry, looked up): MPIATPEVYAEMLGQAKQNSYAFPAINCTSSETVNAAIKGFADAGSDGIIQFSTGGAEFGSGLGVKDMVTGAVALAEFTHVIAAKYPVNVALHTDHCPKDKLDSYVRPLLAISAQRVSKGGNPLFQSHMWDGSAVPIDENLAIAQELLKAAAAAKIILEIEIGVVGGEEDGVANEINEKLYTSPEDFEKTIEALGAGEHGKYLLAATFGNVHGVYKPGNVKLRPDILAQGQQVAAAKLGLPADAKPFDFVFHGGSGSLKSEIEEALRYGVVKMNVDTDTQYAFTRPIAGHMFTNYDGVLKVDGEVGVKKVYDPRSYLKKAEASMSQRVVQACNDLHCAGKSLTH
GDH-TPI inh – GDH-TPI coupling enzyme inhibitors, primary screen, artefact control for M. tuberculosis FBA inhibitor project, biochemical, absorbance, full deck. GDH-TPI coupled enzyme counterscreen, NADH absorbance. inhibition, % at 4.8 µM. 360,000 tested, 1.2% active. AID 588335, 2011; in the data active = inhibition above about 30%
Hits are given with their value.

Screening CCN(CC)C(=O)COc1ccc2oc(-c3ccco3)cc(=O)c2c1 returned PrPC surface inh inactive, SARS 3CLpro inh inactive, Vc quorum ag inactive, FBA Mtb inh 134 and GDH-TPI inh inactive.
For CCCS(=O)(=O)c1c(S(=O)(=O)CCC)c2cc(-c3ccncc3)ccn2c1C(=O)OC the results were PrPC surface inh inactive, SARS 3CLpro inh inactive, Vc quorum ag inactive, FBA Mtb inh active and GDH-TPI inh inactive.
Screening CC(=O)Nc1ccc(S(=O)(=O)N2CCSC2c2ccc(Cl)cc2)cc1 (stereo not drawn) returned PrPC surface inh inactive, SARS 3CLpro inh inactive, Vc quorum ag inactive, FBA Mtb inh inactive and GDH-TPI inh inactive.
For N#Cc1cc2c(=O)n3ccccc3nc2n(Cc2cccnc2)c1=O the results were PrPC surface inh inactive, Vc quorum ag inactive, FBA Mtb inh active and GDH-TPI inh inactive.
For COc1ccc(CCNc2oc(-c3ccc(OC)c(OC)c3)nc2P(=O)(OC)OC)cc1OC the results were PrPC surface inh inactive, SARS 3CLpro inh inactive, Vc quorum ag inactive, FBA Mtb inh 165 and GDH-TPI inh inactive.
Screening COc1cccc(-c2cc(C(=O)Nc3nc4ccccc4s3)c3ccccc3n2)c1 returned PrPC surface inh inactive, SARS 3CLpro inh inactive, Vc quorum ag inactive, FBA Mtb inh inactive and GDH-TPI inh 33.3.
For COc1ccccc1C(=O)Nc1nnc(-c2ccco2)s1 the results were PrPC surface inh inactive, SARS 3CLpro inh inactive, Vc quorum ag inactive, FBA Mtb inh inactive and GDH-TPI inh 33.
C#CCCN([C@H](C(=O)OC)C(C)C)S(=O)(=O)c1ccccc1Br was read as PrPC surface inh inactive.
For Cc1ccccc1-c1cc2nc(NCCN3CCNC3=O)n(C)c(=O)c2s1 the results were PrPC surface inh inactive, Vc quorum ag inactive, FBA Mtb inh inactive and GDH-TPI inh inactive.
CC(=O)c1sc2nc(-c3cccs3)ccc2c1N was read as PrPC surface inh inactive, SARS 3CLpro inh inactive, Vc quorum ag inactive, FBA Mtb inh inactive and GDH-TPI inh inactive.
Screening Nc1ncnc2c1ncn2[C@@H]1O[C@H](CO)[C@@H](O)[C@H]1O returned PrPC surface inh inactive, SARS 3CLpro inh inactive, Vc quorum ag inactive, FBA Mtb inh inactive and GDH-TPI inh inactive.
`N#Cc1c(C(F)(F)F)cc(-c2cccs2)nc1SCC(=O)O` gave PrPC surface inh inactive, SARS 3CLpro inh inactive, Vc quorum ag inactive, FBA Mtb inh inactive and GDH-TPI inh 37.
For CC(OC(=O)CCC1CCCC1)C(=O)Nc1ccccc1[N+](=O)[O-] (stereo not drawn) the results were PrPC surface inh inactive, Vc quorum ag inactive, FBA Mtb inh inactive and GDH-TPI inh inactive.
Fc1ccccc1N1CC(c2ccccc2)C(c2cccs2)=N1 (stereo not drawn) was read as PrPC surface inh inactive, SARS 3CLpro inh inactive, Vc quorum ag inactive, FBA Mtb inh 161 and GDH-TPI inh inactive.
For COc1ccc(/C=C2/SC(=O)N(CCC(=O)Nc3ccc(S(=O)(=O)Nc4nccs4)cc3)C2=O)cc1 the results were PrPC surface inh inactive, SARS 3CLpro inh inactive, Vc quorum ag inactive, FBA Mtb inh inactive and GDH-TPI inh 34.
For Cc1cc(SC(C)C(=O)NCC(=O)Nc2ccc(F)c(F)c2F)nc2ccccc12 (stereo not drawn) the results were PrPC surface inh inactive, SARS 3CLpro inh inactive, Vc quorum ag inactive, FBA Mtb inh inactive and GDH-TPI inh inactive.
Screening Cc1nc(NC(=O)/C=C/c2ccc(F)cc2)sc1C(=O)N(C)C returned PrPC surface inh inactive, SARS 3CLpro inh inactive, Vc quorum ag inactive, FBA Mtb inh inactive and GDH-TPI inh 33.9.
For COC(=O)C1=CN(c2ccc(OC)cc2OC)C(N)=C(C#N)C1c1cccc([N+](=O)[O-])c1 (stereo not drawn) the results were PrPC surface inh inactive.
Screening CCOC(=O)c1c(-c2ccccc2Cl)csc1NC(=O)c1cc(S(=O)(=O)N2CCOCC2)ccc1C returned PrPC surface inh inactive, SARS 3CLpro inh inactive, Vc quorum ag inactive, FBA Mtb inh inactive and GDH-TPI inh inactive.
CCOc1ccc(CN(C)C(=O)CN2C(=O)NC(c3ccccc3)(c3ccccc3)C2=O)cc1 was read as PrPC surface inh inactive, Vc quorum ag inactive, FBA Mtb inh inactive and GDH-TPI inh inactive.
CCOC(=O)c1nn(-c2ccc3c(c2)CCN3C(C)=O)cc1O was read as PrPC surface inh inactive, SARS 3CLpro inh inactive, Vc quorum ag inactive, FBA Mtb inh active and GDH-TPI inh inactive.
For O=C(O)CCCN=CC1=C(O)CNC1=O the results were PrPC surface inh inactive, SARS 3CLpro inh inactive, Vc quorum ag inactive, FBA Mtb inh inactive and GDH-TPI inh inactive.
COc1ccc([C@H]2CC(=O)C=C(c3cccc(NC(C)=O)c3)C2)cc1 was read as PrPC surface inh inactive, Vc quorum ag inactive, FBA Mtb inh inactive and GDH-TPI inh inactive.
CCOC(=O)[C@]12Cc3ccc(C)cc3[C@H]1N(C1CCCCC1)C(=O)c1cc(OC)ccc12 was read as PrPC surface inh 36.
`CCN(CC)c1ccc(C(=O)N/N=C(\C)c2ccc(O)cc2)cc1` gave PrPC surface inh inactive, SARS 3CLpro inh inactive, Vc quorum ag inactive, FBA Mtb inh inactive and GDH-TPI inh 34.
For CNc1cc(-c2cccc(N(C)C)c2)ncn1 the results were PrPC surface inh inactive, Vc quorum ag inactive, FBA Mtb inh inactive and GDH-TPI inh inactive.
`Cc1ccc(CN2C(=O)CCC2C(=O)NCc2ccc(F)cc2)cc1` (stereo not drawn) gave PrPC surface inh inactive, SARS 3CLpro inh inactive, Vc quorum ag inactive, FBA Mtb inh inactive and GDH-TPI inh inactive.
`CC(=O)C1=C(O)C(=O)N(Cc2ccccc2)C1c1cccs1` (stereo not drawn) gave PrPC surface inh inactive, SARS 3CLpro inh inactive, Vc quorum ag inactive, FBA Mtb inh inactive and GDH-TPI inh 31.
Screening CCNC(=O)N(C)C[C@H]1N[C@@](CC)(C(=O)OC)[C@H]2C(=O)N(C)C(=O)[C@@H]12 returned PrPC surface inh inactive, Vc quorum ag inactive, FBA Mtb inh inactive and GDH-TPI inh inactive.
For CCOc1ccc(C(C(=O)Nc2ccc(F)cc2)N(C(=O)Cn2nnc3ccccc32)C2CC2)cc1 (stereo not drawn) the results were PrPC surface inh inactive, SARS 3CLpro inh inactive, Vc quorum ag inactive, FBA Mtb inh inactive and GDH-TPI inh inactive.
Screening CC(=NCCCN(C)C)C1=C(O)c2ccccc2C1=O returned PrPC surface inh inactive, SARS 3CLpro inh inactive, Vc quorum ag 16.7, FBA Mtb inh inactive and GDH-TPI inh inactive.
COc1ccccc1CNC(=O)CN1C(=O)NC2(CCCC2)C1=O was read as PrPC surface inh inactive, Vc quorum ag inactive, FBA Mtb inh inactive and GDH-TPI inh inactive.
For COc1ccc(C2C(C(=O)O)c3ccccc3C(=O)N2Cc2ccco2)cc1 (stereo not drawn) the results were PrPC surface inh inactive, SARS 3CLpro inh inactive, Vc quorum ag inactive, FBA Mtb inh inactive and GDH-TPI inh inactive.
For O=C(NN=C(c1ccccc1)c1ccccn1)c1ccccc1 the results were PrPC surface inh inactive, Vc quorum ag inactive, FBA Mtb inh inactive and GDH-TPI inh inactive.
`Cc1nc(NC(=O)c2oc3ccccc3c2C)sc1C(=O)N(C)C` gave PrPC surface inh inactive, SARS 3CLpro inh inactive, Vc quorum ag inactive, FBA Mtb inh inactive and GDH-TPI inh 32.4.
